# Measured values: PubChem BioAssay
# Where “and” joins values, the source holds several entries; their conditions need not be identical. Equal entries are not always repeated. Results filed as inconclusive are left out. Calls of active or inactive are those of the source.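 Rule for the calls, unless noted: active = normalized viability below 100% at a tested concentration; inactive = the rest.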
# What was measured:
# [1] = growth inhibition of DIPG glioma cells, dose response, cell-based, SU-DIPG-XIII, MIPE4.0, CellTiter-Glo, qHTS (AID 1347061; cut-off not given, nearly all actives have AC50 up to about 37 µM;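 note: cells exposed to compound for 48 hours before readout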); details: SU-DIPG-XIII viability, CellTiter-Glo ATP luminescence
# [2] = growth inhibition of DIPG glioma cells, dose response, cell-based, JHH-DIPG-1, MIPE4.0, CellTiter-Glo, qHTS (AID 1347062; cut-off not given, nearly all actives have AC50 up to about 27 µM;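 for AC50: cells exposed to compound for two days before readout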); details: JHH-DIPG-1 viability, CellTiter-Glo ATP luminescence
# [3] = SU-DIPG-VI glioma cell viability, MIPE4.0 library, CellTiter-Glo luminescence, qHTS (AID 1347066; cut-off not given, nearly all actives have AC50 up to about 30 µM;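 note: cells exposed to compound for 48 hours before readout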); details: CellTiter-Glo ATP luminescence
# [4] = JHH-DIPG-1 glioma cell viability, MIPE5.0 library, CellTiter-Glo luminescence, qHTS (AID 1347067; cut-off not given, nearly all actives have AC50 up to about 26 µM;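 note: cells exposed to compound for 48 hours before readout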); details: JHH-DIPG-1 glioma viability, CellTiter-Glo ATP luminescence
# [5] = SU-DIPG-XXV glioma cell viability, MIPE5.0 library, qHTS (AID 1347068; cut-off not given, nearly all actives have IC50 up to about 30 µM;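 for IC50: cells exposed to compound for 48 hours before viability readout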)
# [6] = sensitizers of A549 cells to miR-34 induction, primary screen, imaging, A549 dox-inducible miR-34, nuclei and caspase counts (AID 1347080;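 active = compounds whose cell count with miR-34 switched on is under 0.7 times the count with it off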); details: A549 miR-34 inducible, Hoechst nuclei count, 48 h
# [7] = survival rescue of mitochondrial mutant cells in low glucose, primary screen, MELAS cybrids, Rieske KO mouse fibroblasts, CellTiter-Glo (AID 1508586;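 active = mean z-score across replicates of 1.96 or higher in either the MELAS or the Rieske mutant cell line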;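 note: z relative to plate mean and SD of compound and empty wells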)
# [8] = viability loss in pontine glioma line – cell-based, SU-DIPG-XXV, MIPE5.0, CellTiter-Glo, qHTS, dose response (AID 1347065; cut-off not given, nearly all actives have AC50 up to about 26 µM;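 note: cells exposed to compound for 48 hours before ATP readout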); details: CellTiter-Glo ATP luminescence
# [9] = modifiers of HSF1 nuclear foci, imaging, Selleck Cancer Library (AID 1347162; in the data active = plate-normalised HSF1 focus index below about 0.46); details: human cells, at 10 µM; SSMD: measured here: HSF1 foci SSMD mean; cell count: measured here: cell number; plate-normalised HSF1 focus index: stronger effect = lower value
# [10] = ovarian cancer cell viability with rucaparib, profiling panel, oncology-focused library, rucaparib conditional (AID 1508598); details: patient-derived ovarian cancer cells, CellTiter-Glo viability, 144 h, stronger effect = lower value
# [11] = growth inhibition of DIPG glioma cells, dose response, cell-based, SU-DIPG-XIII, MIPE5.0, CellTiter-Glo, qHTS (AID 1347064; cut-off not given, nearly all actives have AC50 up to about 23 µM;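 note: cells exposed to compound for 48 hours before the viability read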); details: SU-DIPG-XIII viability, CellTiter-Glo ATP luminescence
# [12] = stronger effect = lower value, cell number ratio, induced over uninduced
# [13] = measured here: relative caspase fold change +Dox/-Dox
# [14] = measured here: total cells with miR-34 induction, stronger effect = lower value
# [15] = measured here: total cells without miR-34 induction
# [16] = MELAS cybrid survival, CellTiter-Glo 48 h, stronger effect = higher value
# [17] = Rieske KO mouse fibroblast survival, CellTiter-Glo 72 h
# [18] = at 0.000305 µM, OCI-C5x cells, with rucaparib 10 µM, 100% = cells with rucaparib alone
# [19] = at 0.000305 µM, OCI-C5x cells, without rucaparib
# [20] = at 0.000305 µM, OCI-P5x cells, with rucaparib 20 µM, 100% = cells with rucaparib alone
# [21] = at 0.000305 µM, OCI-P5x cells, without rucaparib
# [22] = at 0.00122 µM, OCI-C5x cells, with rucaparib 10 µM, 100% = cells with rucaparib alone
# [23] = at 0.00122 µM, OCI-C5x cells, without rucaparib
# [24] = at 0.00122 µM, OCI-P5x cells, with rucaparib 20 µM, 100% = cells with rucaparib alone
# [25] = at 0.00122 µM, OCI-P5x cells, without rucaparib
# [26] = at 0.00488 µM, OCI-C5x cells, with rucaparib 10 µM, 100% = cells with rucaparib alone
# [27] = at 0.00488 µM, OCI-C5x cells, without rucaparib
# [28] = at 0.00488 µM, OCI-P5x cells, with rucaparib 20 µM, 100% = cells with rucaparib alone
# [29] = at 0.00488 µM, OCI-P5x cells, without rucaparib
# [30] = at 0.0195 µM, OCI-C5x cells, with rucaparib 10 µM, 100% = cells with rucaparib alone
# [31] = at 0.0195 µM, OCI-C5x cells, without rucaparib
# [32] = at 0.0195 µM, OCI-P5x cells, with rucaparib 20 µM, 100% = cells with rucaparib alone
# [33] = at 0.0195 µM, OCI-P5x cells, without rucaparib
# [34] = at 0.0781 µM, OCI-C5x cells, with rucaparib 10 µM, 100% = cells with rucaparib alone
# [35] = at 0.0781 µM, OCI-C5x cells, without rucaparib
# [36] = at 0.0781 µM, OCI-P5x cells, with rucaparib 20 µM, 100% = cells with rucaparib alone
# [37] = at 0.0781 µM, OCI-P5x cells, without rucaparib
# [38] = at 0.313 µM, OCI-C5x cells, with rucaparib 10 µM, 100% = cells with rucaparib alone
# [39] = at 0.313 µM, OCI-C5x cells, without rucaparib
# [40] = at 0.313 µM, OCI-P5x cells, with rucaparib 20 µM, 100% = cells with rucaparib alone
# [41] = at 0.313 µM, OCI-P5x cells, without rucaparib
# [42] = at 1.25 µM, OCI-C5x cells, with rucaparib 10 µM, 100% = cells with rucaparib alone
# [43] = at 1.25 µM, OCI-C5x cells, without rucaparib
# [44] = at 1.25 µM, OCI-P5x cells, with rucaparib 20 µM, 100% = cells with rucaparib alone
# [45] = at 1.25 µM, OCI-P5x cells, without rucaparib
# [46] = at 5 µM, OCI-C5x cells, with rucaparib 10 µM, 100% = cells with rucaparib alone
# [47] = at 5 µM, OCI-C5x cells, without rucaparib
# [48] = at 5 µM, OCI-P5x cells, with rucaparib 20 µM, 100% = cells with rucaparib alone
# [49] = at 5 µM, OCI-P5x cells, without rucaparib
compound,measurement,setting,value
CC(C)(C)C(=O)Oc1ccc2c(c1)nc(NC(=O)c1cccc([N+](=O)[O-])c1)n2CCCO,outcome,[1],inactive
same,outcome,[2],inactive
same,outcome,[3],inactive
same,outcome,[4],inactive
same,outcome,[5],inactive
c1ccc2c(Oc3nc(Nc4ccc(N5CCOCC5)cc4)c4ncn(C5CCCCC5)c4n3)cccc2c1,outcome,[1],inactive
same,outcome,[2],inactive
same,outcome,[3],inactive
same,AC50,[4],13.2 µM (active)
same,outcome,[5],inactive
same,fold change,[6]; [12],0.897 (inactive) and 0.992 (inactive)
same,fold change,[6]; [13],0.721 and 0.438
same,cell count,[6]; [14],5540 and 6870
same,cell count,[6]; [15],6180 and 6930
same,z-score,[7]; [16],-0.486 (inactive)
same,z-score,[7]; [17],0.0671
Cc1csc(-c2nnc(Nc3ccc(Oc4ncccc4-c4ccnc(N)n4)cc3)c3ccccc23)c1,outcome,[1],inactive
same,outcome,[2],inactive
same,AC50,[8],0.00417 µM (active)
same,outcome,[3],inactive
same,outcome,[4],inactive
same,fold change,[6]; [12],1.11 (inactive)
same,fold change,[6]; [13],0.556
same,cell count,[6]; [14],3250
same,cell count,[6]; [15],2920
same,SSMD,[9],8.74
same,cell count,[9],7110
same,plate-normalised HSF1 focus index,[9],1.31 (inactive)
same,z-score,[7]; [16],-0.373 (inactive)
same,z-score,[7]; [17],1.23
same,viability,[10]; [18],113% (inactive)
same,viability,[10]; [19],116% (inactive)
same,viability,[10]; [20],111% (inactive)
same,viability,[10]; [21],94.9% (active)
same,viability,[10]; [22],109% (inactive)
same,viability,[10]; [23],107% (inactive)
same,viability,[10]; [24],108% (inactive)
same,viability,[10]; [25],98.2% (active)
same,viability,[10]; [26],103% (inactive)
same,viability,[10]; [27],92.7% (active)
same,viability,[10]; [28],113% (inactive)
same,viability,[10]; [29],93.3% (active)
same,viability,[10]; [30],78.2% (active)
same,viability,[10]; [31],88.5% (active)
same,viability,[10]; [32],93% (active)
same,viability,[10]; [33],70.3% (active)
same,viability,[10]; [34],82.2% (active)
same,viability,[10]; [35],99.2% (active)
same,viability,[10]; [36],92.9% (active)
same,viability,[10]; [37],66.6% (active)
same,viability,[10]; [38],79.9% (active)
same,viability,[10]; [39],105% (inactive)
same,viability,[10]; [40],94.9% (active)
same,viability,[10]; [41],67.8% (active)
same,viability,[10]; [42],102% (inactive)
same,viability,[10]; [43],95.4% (active)
same,viability,[10]; [44],91% (active)
same,viability,[10]; [45],64.7% (active)
same,viability,[10]; [46],119% (inactive)
same,viability,[10]; [47],133% (inactive)
same,viability,[10]; [48],58.5% (active)
same,viability,[10]; [49],54.4% (active)
Cn1cc(-c2ccc3nnc(C(F)(F)c4ccc5ncccc5c4)n3n2)cn1,outcome,[1],inactive
same,outcome,[2],inactive
same,outcome,[8],inactive
same,outcome,[4],inactive
same,outcome,[5],inactive
same,fold change,[6]; [12],0.861 (inactive)
same,fold change,[6]; [13],0.881
same,cell count,[6]; [14],6960
same,cell count,[6]; [15],8080
same,SSMD,[9],2.73
same,cell count,[9],6920
same,plate-normalised HSF1 focus index,[9],1.14 (inactive)
same,z-score,[7]; [16],-0.414 (inactive)
same,z-score,[7]; [17],0.567
same,viability,[10]; [18],113% (inactive)
same,viability,[10]; [19],90.8% (active)
same,viability,[10]; [20],102% (inactive)
same,viability,[10]; [21],89.6% (active)
same,viability,[10]; [22],123% (inactive)
same,viability,[10]; [23],106% (inactive)
same,viability,[10]; [24],104% (inactive)
same,viability,[10]; [25],98.1% (active)
same,viability,[10]; [26],118% (inactive)
same,viability,[10]; [27],109% (inactive)
same,viability,[10]; [28],107% (inactive)
same,viability,[10]; [29],101% (inactive)
same,viability,[10]; [30],116% (inactive)
same,viability,[10]; [31],114% (inactive)
same,viability,[10]; [32],106% (inactive)
same,viability,[10]; [33],98.3% (active)
same,viability,[10]; [34],110% (inactive)
same,viability,[10]; [35],110% (inactive)
same,viability,[10]; [36],104% (inactive)
same,viability,[10]; [37],102% (inactive)
same,viability,[10]; [38],120% (inactive)
same,viability,[10]; [39],112% (inactive)
same,viability,[10]; [40],105% (inactive)
same,viability,[10]; [41],95.6% (active)
same,viability,[10]; [42],133% (inactive)
same,viability,[10]; [43],123% (inactive)
same,viability,[10]; [44],107% (inactive)
same,viability,[10]; [45],104% (inactive)
same,viability,[10]; [46],130% (inactive)
same,viability,[10]; [47],137% (inactive)
same,viability,[10]; [48],97% (active)
same,viability,[10]; [49],104% (inactive)
COc1cc(OC2CCN(C)CC2)ccc1Nc1ncc2c(n1)n(C1CCCC1)c(=O)n2C,AC50,[1],16.6 µM (active)
same,AC50,[2],18.7 µM (active)
same,AC50,[11],18.6 µM (active)
same,AC50,[8],13.2 µM (active)
same,AC50,[4],14.8 µM (active)
same,IC50,[5],16.6 µM (active)
same,fold change,[6]; [12],0.984 (inactive)
same,fold change,[6]; [13],0.864
same,cell count,[6]; [14],5400
same,cell count,[6]; [15],5490
same,SSMD,[9],1.43
same,cell count,[9],7430
same,plate-normalised HSF1 focus index,[9],1.05 (inactive)
same,z-score,[7]; [16],-0.255 (inactive)
same,z-score,[7]; [17],0.614
same,viability,[10]; [18],107% (inactive)
same,viability,[10]; [19],133% (inactive)
same,viability,[10]; [20],116% (inactive)
same,viability,[10]; [21],112% (inactive)
same,viability,[10]; [22],107% (inactive)
same,viability,[10]; [23],125% (inactive)
same,viability,[10]; [24],117% (inactive)
same,viability,[10]; [25],115% (inactive)
same,viability,[10]; [26],107% (inactive)
same,viability,[10]; [27],120% (inactive)
same,viability,[10]; [28],110% (inactive)
same,viability,[10]; [29],108% (inactive)
same,viability,[10]; [30],105% (inactive)
same,viability,[10]; [31],113% (inactive)
same,viability,[10]; [32],112% (inactive)
same,viability,[10]; [33],94% (active)
same,viability,[10]; [34],96.6% (active)
same,viability,[10]; [35],120% (inactive)
same,viability,[10]; [36],118% (inactive)
same,viability,[10]; [37],110% (inactive)
same,viability,[10]; [38],101% (inactive)
same,viability,[10]; [39],124% (inactive)
same,viability,[10]; [40],122% (inactive)
same,viability,[10]; [41],111% (inactive)
same,viability,[10]; [42],48.8% (active)
same,viability,[10]; [43],115% (inactive)
same,viability,[10]; [44],106% (inactive)
same,viability,[10]; [45],64.7% (active)
same,viability,[10]; [46],46.3% (active)
same,viability,[10]; [47],115% (inactive)
same,viability,[10]; [48],76.9% (active)
same,viability,[10]; [49],28.1% (active)
